Where “and” joins values, the source holds several entries; their conditions need not be identical. Equal values may be shown once. Results filed as inconclusive are left out. Entries that show only a call come without a potency. A structure can be active in one record and inactive in another. Calls of active or inactive are those of the source. Unless noted, calls come from the whole dose curve; as a rule, active = well fitted curve in the direction sought with a large enough effect in the repeat runs; inconclusive = weak or mixed curves; inactive = no such curve, though single readings can be large; an effect the other way counts as inactive or inconclusive.
Legend:
[1] = qHTS assay to test for compound auto fluorescence at 535 nm (green) in HEK293 cells (AID 720680)
[2] = qHTS assay to test for compound auto fluorescence at 460 nm (blue) in HEK293 cell free culture (AID 720681)
Outline: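 Compounds were added to cell-free DMEM with 10% FBS and fluorescence read directly. The blue channel used 405 nm excitation and 460 nm emission, with triamterene as the reference fluorophore.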

[3] = qHTS assay to test for compound auto fluorescence at 535 nm (green) in HEK293 cell free culture (AID 720682)
Outline: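 Using fluorescein as calibrant, autofluorescence was quantified at 485/535 nm in cell-free DMEM containing 10% FBS after pintool addition of compound or vehicle.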

[4] = qHTS assay to test for compound auto fluorescence at 590 nm (red) in HEK293 cell free culture (AID 720683)
Outline: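 Cell-free wells of DMEM with 10% FBS received compound, and intrinsic fluorescence was read at excitation/emission 540/590 nm. Values expressed as equivalence to Rose Bengal sodium.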

[5] = qHTS assay to test for compound auto fluorescence at 590 nm (red) in HepG2 cell free culture (AID 720684)
Outline: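 Auto fluorescence equivalency versus Rose Bengal sodium, red channel Ex/Em 540/590 nm; compounds in cell-free MEM/10% FBS; DMSO vehicle control.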

[6] = qHTS assay to test for compound auto fluorescence at 460 nm (blue) in HepG2 cell free culture (AID 720685)
Outline: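 Cell-free plates of MEM plus 10% FBS received 23 nL compound or DMSO vehicle; blue-channel (405/460 nm) intensity scored against triamterene as reference fluorophore.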

[7] = qHTS assay to test for compound auto fluorescence at 535 nm (green) in HepG2 cell free culture (AID 720686)
[8] = qHTS assay to test for compound auto fluorescence at 460 nm (blue) in HepG2 cells (AID 720687)
Outline: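 HepG2 cells in MEM with 10% FBS, attached overnight at 37 C, were exposed to compound or DMSO for 1 hr at 37 C, 5% CO2. Blue fluorescence was read at 405/460 nm, with triamterene as reference fluorophore.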

[9] = biological target: Glucocorticoid receptor (Homo sapiens) (UniProt P04150); assay: qHTS assay to identify small molecule agonists of the glucocorticoid receptor (GR) signaling pathway (AID 720691; active = well fitted activation curve with a large enough effect in the signal ratio in the repeat runs, not every such curve was filed as active; the % refers to the signal ratio)
Glucocorticoid receptor (Homo sapiens), sequence (P04150 whole entry, looked up): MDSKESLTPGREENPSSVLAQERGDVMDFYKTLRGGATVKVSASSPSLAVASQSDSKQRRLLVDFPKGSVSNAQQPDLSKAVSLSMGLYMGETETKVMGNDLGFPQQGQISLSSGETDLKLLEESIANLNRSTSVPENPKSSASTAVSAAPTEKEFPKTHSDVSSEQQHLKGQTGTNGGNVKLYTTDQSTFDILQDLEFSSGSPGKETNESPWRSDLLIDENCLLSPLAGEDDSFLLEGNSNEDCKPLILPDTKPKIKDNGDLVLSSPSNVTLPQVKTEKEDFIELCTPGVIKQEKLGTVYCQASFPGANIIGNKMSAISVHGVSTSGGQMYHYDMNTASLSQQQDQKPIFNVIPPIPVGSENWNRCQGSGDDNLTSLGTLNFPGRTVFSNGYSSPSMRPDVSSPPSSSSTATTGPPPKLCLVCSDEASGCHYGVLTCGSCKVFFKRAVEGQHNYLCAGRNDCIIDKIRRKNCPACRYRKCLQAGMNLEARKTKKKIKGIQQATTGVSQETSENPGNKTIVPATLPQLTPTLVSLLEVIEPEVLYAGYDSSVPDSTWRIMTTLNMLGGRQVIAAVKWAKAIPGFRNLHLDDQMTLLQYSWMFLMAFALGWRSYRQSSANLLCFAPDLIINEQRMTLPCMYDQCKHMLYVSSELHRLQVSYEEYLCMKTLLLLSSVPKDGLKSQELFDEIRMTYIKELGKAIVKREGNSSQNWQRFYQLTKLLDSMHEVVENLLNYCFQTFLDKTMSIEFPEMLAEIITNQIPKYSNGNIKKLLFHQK
Outline: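 Agonist-mode qHTS in HeLa cells stably expressing a glucocorticoid-response-element beta-lactamase reporter. Fluorescence intensity read with FRET substrate (2 h, room temperature) after 18 h compound treatment at 37 C.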

[10] = qHTS assay to identify small molecule antagonists of the glucocorticoid receptor (GR) signaling pathway - cell viability counter screen (AID 720693); note: nearly all actives have a fitted effect of over 55% in size; note: potency is the fitted concentration of half-maximal effect
[11] = qHTS assay for identifying genotoxic compounds that show differential cytotoxicity against isogenic chicken DT40 cell lines with known DNA damage response pathways - wild type cell line (AID 743012); note: nearly all actives have a fitted effect of over 60% in size; note: potency is the fitted concentration of half-maximal effect
Outline: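 Viability by ATP luminescence (CellTiter-Glo, 30 min RT) after 40 h compound treatment at 37 C/5% CO2, using 300 parental DNA repair-proficient DT40 cells per well.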

[12] = qHTS assay for identifying genotoxic compounds that show differential cytotoxicity against isogenic chicken DT40 cell lines with known DNA damage response pathways - Rev3 mutant cell line (AID 743014); note: nearly all actives have a fitted effect of over 55% in size; note: potency is the fitted concentration of half-maximal effect
[13] = qHTS assay for identifying genotoxic compounds that show differential cytotoxicity against isogenic chicken DT40 cell lines with known DNA damage response pathways - Rad54/Ku70 mutant cell line (AID 743015); note: nearly all actives have a fitted effect of over 60% in size; note: potency is the fitted concentration of half-maximal effect
[14] = qHTS assay to identify small molecule antagonists of the androgen receptor (AR) signaling pathway - cell viability counter screen (AID 743033; note: nearly all actives have a fitted effect of over 45% in size; note: potency is the fitted concentration of half-maximal effect)
[15] = qHTS assay to identify small molecule antagonists of the androgen receptor (AR) signaling pathway using the MDA cell line - cell viability counter screen (AID 743041; note: nearly all actives have a fitted effect of over 45% in size; note: potency is the fitted concentration of half-maximal effect)
Outline: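 Compound exposure lasted 16 h at 37C in MDA-kb2 AR-luc cells stimulated with R1881. Protease-based CellTiter-Fluor reagent was applied for the final 30 min and fluorescence measured.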

[16] = biological target: Androgen receptor (Homo sapiens) (UniProt P10275); assay: qHTS assay to identify small molecule antagonists of the androgen receptor (AR) signaling pathway (AID 743035; active = well fitted inhibition curve with a large enough effect in the signal ratio in the repeat runs, not every such curve was filed as active; the % refers to the signal ratio; note: potency is the fitted concentration of half-maximal effect)
Androgen receptor (Homo sapiens), sequence (P10275 whole entry, looked up): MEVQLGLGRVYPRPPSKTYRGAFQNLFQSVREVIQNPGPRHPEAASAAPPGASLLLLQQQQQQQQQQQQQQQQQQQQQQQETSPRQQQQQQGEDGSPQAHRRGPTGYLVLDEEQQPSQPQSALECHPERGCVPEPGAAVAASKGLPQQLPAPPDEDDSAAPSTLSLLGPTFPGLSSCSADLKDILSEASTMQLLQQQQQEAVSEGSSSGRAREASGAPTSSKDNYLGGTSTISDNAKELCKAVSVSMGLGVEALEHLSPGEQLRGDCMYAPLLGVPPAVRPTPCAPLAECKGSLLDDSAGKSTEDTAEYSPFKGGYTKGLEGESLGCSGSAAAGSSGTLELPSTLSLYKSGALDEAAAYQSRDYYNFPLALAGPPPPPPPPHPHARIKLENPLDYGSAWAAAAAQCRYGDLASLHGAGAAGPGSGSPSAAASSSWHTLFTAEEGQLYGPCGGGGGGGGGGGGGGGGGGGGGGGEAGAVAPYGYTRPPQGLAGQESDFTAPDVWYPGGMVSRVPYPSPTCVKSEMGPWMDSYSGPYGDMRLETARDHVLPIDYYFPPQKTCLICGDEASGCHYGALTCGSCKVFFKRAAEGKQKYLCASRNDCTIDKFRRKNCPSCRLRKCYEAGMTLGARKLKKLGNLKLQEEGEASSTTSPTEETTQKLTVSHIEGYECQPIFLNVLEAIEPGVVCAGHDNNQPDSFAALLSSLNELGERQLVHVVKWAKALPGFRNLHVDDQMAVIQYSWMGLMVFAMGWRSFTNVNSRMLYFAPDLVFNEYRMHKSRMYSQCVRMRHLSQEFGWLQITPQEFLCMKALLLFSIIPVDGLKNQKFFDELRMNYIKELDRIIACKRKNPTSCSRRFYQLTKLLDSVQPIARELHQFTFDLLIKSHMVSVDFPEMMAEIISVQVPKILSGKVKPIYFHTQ
Outline: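 Antagonist mode: AR-bla HEK293 cells co-treated with test compounds and agonist R1881 for 16 h at 37C, 5% CO2. Beta-lactamase activity read as FRET fluorescence after 2 h room-temperature substrate loading.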

[17] = biological target: Androgen receptor (Homo sapiens) (UniProt P10275); assay: qHTS assay to identify small molecule agonists of the androgen receptor (AR) signaling pathway using the MDA cell line (AID 743040; note: nearly all actives have a fitted effect of over 20% in size)
Outline: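 Testing was done with the MDA-kb2 AR-luc line, a human breast carcinoma stably transfected with MMTV-luciferase containing AR and GR response elements. Cells were exposed 16 h at 37C before ONE-Glo luminescence detection.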

[18] = biological target: Androgen receptor (Homo sapiens) (UniProt P10275); assay: qHTS assay to identify small molecule antagonists of the androgen receptor (AR) signaling pathway using the MDA cell line (AID 743042; note: nearly all actives have a fitted effect of over 55% in size; note: potency is the fitted concentration of half-maximal effect)
Outline: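 MDA-kb2 breast carcinoma cells carrying MMTV-luciferase (AR/GR responsive) were co-treated with compounds and the agonist R1881 for 16 h at 37C. Inhibition read as ONE-Glo luminescence; CellTiter-Fluor fluorescence measured in parallel for cytotoxicity.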

[19] = biological target: Androgen receptor (Homo sapiens) (UniProt P10275); assay: qHTS assay to identify small molecule agonists of the androgen receptor (AR) signaling pathway (AID 743036; active = well fitted activation curve with a large enough effect in the signal ratio in the repeat runs, with a control signal flat, not every such curve was filed as active; the % refers to the signal ratio)
Outline: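 In this Tox21 qHTS, 2,000 HEK293 AR-bla cells per well were incubated with compounds for 16 h at 37C and 5% CO2. Fluorescence intensity was recorded 2 h after adding LiveBLAzer B/G FRET substrate at room temperature.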

[20] = biological target: Glucocorticoid receptor (Homo sapiens) (UniProt P04150); assay: qHTS assay to identify small molecule antagonists of the glucocorticoid receptor (GR) signaling pathway (AID 720692; active = well fitted inhibition curve with a large enough effect in the signal ratio in the repeat runs, not every such curve was filed as active; the % refers to the signal ratio)
Outline: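 Inhibition of dexamethasone-driven (5 nM final) beta-lactamase expression was measured in GRE-reporter HeLa cells over 18 h at 37C. Fluorescence was read after 2 h with the B/G FRET substrate at room temperature.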

Row | SMILES | Potency [1] | Potency [2] | Potency [3] | outcome [4] | outcome [5] | Potency [6] | Potency [7] | Potency [8] | Potency [9] | Potency [10] | Potency [11] | Potency [12] | Potency [13] | Potency [14] | Potency [15] | Potency [16] | outcome [17] | Potency [18] | Potency [19] | Potency [20]
1 | COC(=O)[C@H]1[C@H]2C[C@@H]3c4[nH]c5cc(OC)ccc5c4CCN3C[C@H]2C[C@@H](OC(=O)c2cc(OC)c(OC)c(OC)c2)[C@@H]1OC | inactive | inactive | inactive | inactive | inactive | inactive | inactive | inactive | inactive | inactive | 13.3 µM (active) and 17.7 µM (active) | 18.8 µM (active) and 25 µM (active) | 18.8 µM (active) and 24.3 µM (active) and 22.3 µM (active) | inactive and 21.8 µM (active) | inactive | – | – | – | – | –
2 | Cc1cc(C2(c3cc(C)c(O)cc3C)OS(=O)(=O)c3ccccc32)c(C)cc1O | inactive | inactive | inactive | inactive | inactive | inactive | inactive | inactive | inactive | inactive | inactive | inactive | inactive | inactive | 30.6 µM (active) | – | – | – | – | –
3 | Oc1c(Cl)cc(Cl)c(Cl)c1Cc1c(O)c(Cl)cc(Cl)c1Cl | inactive | inactive | inactive | inactive | inactive | inactive | inactive | inactive | – | 1.69 µM (active) and 21.8 µM (active) and 19.5 µM (active) | 5.96 µM (active) and 3.05 µM (active) and 4.33 µM (active) | 5.96 µM (active) and 3.05 µM (active) and 3.86 µM (active) | 8.41 µM (active) and 3.05 µM (active) and 3.86 µM (active) | 9.52 µM (active) and 1.54 µM (active) and 1.74 µM (active) | 13.3 µM (active) and 17.2 µM (active) and 19.3 µM (active) | 10.7 µM (active) and 1.74 µM (active) | inactive | 13.3 µM (active) and 2.16 µM (active) and 5.45 µM (active) | – | –
4 | CCOc1ccccc1C(N)=O | inactive | inactive | inactive | inactive | inactive | inactive | inactive | inactive | inactive | inactive | inactive | inactive | inactive | inactive | inactive | inactive | inactive | inactive | inactive | –
5 | CCCCCCCCCCCC[N+](C)(C)C | inactive | inactive | inactive | inactive | inactive | inactive | inactive | inactive | inactive | 24.5 µM (active) and 17.4 µM (active) and 38.9 µM (active) | 861 nM (active) and 243 nM (active) and 217 nM (active) | 432 nM (active) and 137 nM (active) and 217 nM (active) | 543 nM (active) and 217 nM (active) | 48.9 µM (active) and 49 µM (active) and 38.9 µM (active) | – | – | – | – | – | –
6 | CCc1cc(C(C)(C)C)c(O)c(C(C)(C)C)c1 | inactive | inactive | inactive | inactive | inactive | inactive | inactive | inactive | inactive | inactive | – | inactive and 15.4 µM (active) | inactive | inactive | inactive | – | – | – | – | inactive
7 | CNC1(C)C2CCC(C2)C1(C)C (stereo unspecified) | inactive | inactive | inactive | inactive | inactive | inactive | inactive | inactive | inactive | inactive | inactive | inactive | inactive | inactive | inactive | – | – | – | – | inactive
8 | CC(C)(C)NC(=O)[C@@H]1CN(Cc2cccnc2)CCN1C[C@@H](O)C[C@@H](Cc1ccccc1)C(=O)N[C@H]1c2ccccc2C[C@H]1O | inactive | inactive | inactive | inactive | inactive | inactive | inactive | inactive | inactive | inactive | 23.7 µM (active) and inactive | 23.7 µM (active) and inactive | 18.8 µM (active) | inactive | inactive | – | – | – | – | –
9 | CCCOC(=O)c1cc(O)c(O)c(O)c1 | inactive | inactive | inactive | inactive | inactive | inactive | inactive | inactive | inactive | inactive | 13.3 µM (active) and 43.1 µM (active) and 43.3 µM (active) | 15 µM (active) and 27.2 µM (active) and 30.6 µM (active) | 13.3 µM (active) and 27.2 µM (active) and 27.3 µM (active) | inactive | inactive | – | – | – | – | –
10 | NC(N)=NC(=O)Cc1c(Cl)cccc1Cl | inactive | inactive | inactive | inactive | inactive | inactive | inactive | inactive | inactive | inactive | – | inactive | inactive | inactive | inactive | – | – | – | – | –
11 | CO[Si](OC)(OC)c1ccccc1 | inactive | inactive | inactive | inactive | inactive | inactive | inactive | inactive | inactive | inactive | inactive | inactive | inactive | inactive | inactive | – | – | – | – | inactive

From PubChem BioAssay (Tox21)
